# From PubChem BioAssay AID1159580 (chemical genetic matrix, 2015)
# Screen size: about 5,500 compounds; about 2,000 (36%) were called active. About 18% were inconclusive and are not listed. The list shows a part of the results. Values without a mark were called inactive. No stated cut-off is given here; in the data, active means normalized growth mostly below about 0.91 (no sharp cut-off); inconclusive means no clear call, values can overlap the other calls; inactive means mostly above about 0.92.
# Assay: chemical genetic growth profiling, strain panel (AID 1159580);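 further: tested at 20 µM; growth read once vehicle control cultures reached saturation at 30 °C; 1 = growth at the plate median or of vehicle wells; lower values mean less growth of the strain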
# Conditions: S. cerevisiae deletion strains, growth OD
# [1] = locus YDL101C, strain DUN1, hits give low values
# [2] = locus YJL095W, strain BCK1, hits give low values
# [3] = locus YOR061W, strain CKA2, hits give low values
smiles,measurement,setting,value
COc1ccc(/C(C#N)=C2C=C/C(=N/O)C(Cl)=C\2)cc1,normalized growth,"locus YAR019C, strain CDC15, hits give low values",0.972
same,normalized growth,"locus YBL105C, strain PKC1, hits give low values",0.975
same,normalized growth,"locus YBR135W, strain CKS1, hits give low values",0.959
same,normalized growth,"locus YBR136W, strain MEC1, hits give low values",0.954
same,normalized growth,"locus YBR160W, strain CDC28, hits give low values",0.976
same,normalized growth,"locus YDL017W, strain CDC7, hits give low values",0.984
same,normalized growth,"locus YDL028C, strain MPS1, hits give low values",0.976
same,normalized growth,[1],0.971
same,normalized growth,"locus YDL108W, strain KIN28, hits give low values",0.969
same,normalized growth,"locus YDL132W, strain cdc53, hits give low values",0.948
same,normalized growth,"locus YDL214C, strain PRR2, hits give low values",0.918
same,normalized growth,"locus YDR052C, strain DBF4, hits give low values",0.966
same,normalized growth,"locus YDR054C, strain cdc34, hits give low values",0.958
same,normalized growth,"locus YDR226W, strain ADK1, hits give low values",0.955
same,normalized growth,"locus YDR477W, strain SNF1, hits give low values",0.898
same,normalized growth,"locus YER123W, strain YCK3, hits give low values",0.898
same,normalized growth,"locus YER133W, strain GLC7, hits give low values",0.906
same,normalized growth,"locus YFL009W, strain cdc4, hits give low values",0.962
same,normalized growth,"locus YFL029C, strain CAK1, hits give low values",0.965
same,normalized growth,"locus YFR003C, strain YPI1, hits give low values",0.97
same,normalized growth,"locus YFR019W, strain FAB1, hits give low values",0.949
same,normalized growth,"locus YFR028C, strain CDC14, hits give low values",0.948
same,normalized growth,"locus YGR040W, strain KSS1, hits give low values",0.864
same,normalized growth,"locus YGR052W, strain FMP48, hits give low values",0.925
same,normalized growth,"locus YGR092W, strain DBF2, hits give low values",0.822
same,normalized growth,"locus YHR030C, strain SLT2, hits give low values",0.879
same,normalized growth,"locus YHR079C, strain IRE1, hits give low values",0.996
same,normalized growth,"locus YHR082C, strain KSP1, hits give low values",0.937
same,normalized growth,"locus YHR205W, strain SCH9, hits give low values",0.775
same,normalized growth,"locus YIL147C, strain SLN1, hits give low values",0.968
same,normalized growth,[2],0.842
same,normalized growth,"locus YJL128C, strain PBS2, hits give low values",0.942
same,normalized growth,"locus YJL157C, strain FAR1, hits give low values",0.926
same,normalized growth,"locus YJR016C, strain ILV3, hits give low values",0.954
same,normalized growth,"locus YJR066W, strain TOR1 (second series), hits give low values",0.85
same,normalized growth,"locus YJR066W, strain TOR1, hits give low values",0.887
same,normalized growth,"locus YKL048C, strain ELM1, hits give low values",0.929
same,normalized growth,"locus YKL067W, strain YNK1, hits give low values",0.932
same,normalized growth,"locus YKL101W, strain HSL1, hits give low values",0.893
same,normalized growth,"locus YKL193C, strain SDS22, hits give low values",0.964
same,normalized growth,"locus YKL203C, strain TOR2, hits give low values",0.866
same,normalized growth,"locus YLR113W, strain HOG1, hits give low values",0.851 (active)
same,normalized growth,"locus YLR133W, strain CKI1, hits give low values",0.913
same,normalized growth,"locus YLR403W, strain SFP1, hits give low values",0.866
same,normalized growth,"locus YML070W, strain DAK1, hits give low values",0.915
same,normalized growth,"locus YMR001C, strain CDC5, hits give low values",0.959
same,normalized growth,"locus YMR205C, strain PFK2 (second series), hits give low values",0.941
same,normalized growth,"locus YMR277W, strain FCP1, hits give low values",0.967
same,normalized growth,"locus YNL006W, strain LST8, hits give low values",0.985
same,normalized growth,"locus YNL020C, strain ARK1, hits give low values",0.922
same,normalized growth,"locus YNL161W, strain CBK1, hits give low values",0.973
same,normalized growth,"locus YNL183C, strain NPR1, hits give low values",0.862
same,normalized growth,"locus YNL207W, strain RIO2, hits give low values",0.961
same,normalized growth,"locus YNL222W, strain SSU72, hits give low values",0.971
same,normalized growth,"locus YNL307C, strain MCK1 (second series), hits give low values",0.874
same,normalized growth,"locus YOL078W, strain AVO1, hits give low values",0.958
same,normalized growth,"locus YOL136C, strain PFK27, hits give low values",0.894
same,normalized growth,[3],0.903
same,normalized growth,"locus YOR119C, strain RIO1, hits give low values",0.87
same,normalized growth,"locus YOR231W, strain MKK1, hits give low values",0.905
same,normalized growth,"locus YOR329C, strain SCD5, hits give low values",0.985
same,normalized growth,"locus YPL031C, strain PHO85, hits give low values",0.854
same,normalized growth,"locus YPL153C, strain RAD53, hits give low values",0.899
same,normalized growth,"locus YPL204W, strain HRR25, hits give low values",0.864
same,normalized growth,"locus YPL209C, strain IPL1, hits give low values",0.977
same,normalized growth,"locus YPL256C, strain CLN2, hits give low values",0.967
same,normalized growth,"locus YPR025C, strain CCL1, hits give low values",0.977
same,normalized growth,"locus YPR106W, strain ISR1, hits give low values",0.96
same,normalized growth,"locus YPR111W, strain DBF20, hits give low values",0.942
same,normalized growth,"strain NNK1, hits give low values",0.979
same,normalized growth,"strain TSCII, hits give low values",0.959
C/C=C(\C)C(=O)OC1[C@@H]2C=C3C4CC(=O)O[C@@H](c5ccoc5)[C@]4(C)CCC3[C@@](C)(C2=O)[C@@H](C(O)C(=O)OC)C1(C)C (some centres undefined),normalized growth,"locus YBR021W, strain FUR4, hits give low values",1
same,normalized growth,"locus YBR229C, strain ROT2, hits give low values",0.997
same,normalized growth,"locus YCL029C, strain bik1, hits give low values",1.01
same,normalized growth,"locus YDL035C, strain GPR1, hits give low values",0.994
same,normalized growth,"locus YDL074C, strain BRE1, hits give low values",1.03
same,normalized growth,[1],1.01
same,normalized growth,"locus YDL134C, strain PPH21, hits give low values",1.01
same,normalized growth,"locus YDL185W, strain tfp1, hits give low values",1.02
same,normalized growth,"locus YDL192W, strain arf1, hits give low values",1.01
same,normalized growth,"locus YDR101C, strain arx1, hits give low values",1.01
same,normalized growth,"locus YDR162C, strain NBP2, hits give low values",1.01
same,normalized growth,"locus YDR318W, strain mcm21, hits give low values",1.02
same,normalized growth,"locus YDR388W, hits give low values",1.02
same,normalized growth,"locus YDR502C, strain sam2, hits give low values",1.03
same,normalized growth,"locus YER110C, hits give low values",1.01
same,normalized growth,"locus YER155C, strain BEM2, hits give low values",1
same,normalized growth,"locus YER167W, strain BCK2, hits give low values",0.994
same,normalized growth,"locus YGL078C, strain dbp3, hits give low values",1.03
same,normalized growth,"locus YGL086W, strain mad1, hits give low values",1.01
same,normalized growth,"locus YGL248W, strain PDE1, hits give low values",1
same,normalized growth,"locus YGR135W, strain pre9, hits give low values",1.03
same,normalized growth,"locus YGR252W, strain gcn5, hits give low values",1.02
same,normalized growth,"locus YHR079C, strain IRE1 (second series), hits give low values",1.03
same,normalized growth,"locus YHR094C, strain hxt1, hits give low values",1.03
same,normalized growth,"locus YHR129C, strain ARP1, hits give low values",1
same,normalized growth,"locus YHR200W, strain rpn10, hits give low values",1.02
same,normalized growth,"locus YIL066C, strain RNR3, hits give low values",0.997
same,normalized growth,"locus YIL073C, strain SPO22, hits give low values",1.05
same,normalized growth,"locus YIL125W, strain kgd1, hits give low values",1.01
same,normalized growth,"locus YIR030C, strain dcg1, hits give low values",1.02
same,normalized growth,[2],1.03
same,normalized growth,"locus YJL134W, strain LCB3, hits give low values",1.01
same,normalized growth,"locus YJL168C, strain set2, hits give low values",1.02
same,normalized growth,"locus YJL187C, strain SWE1 (second series), hits give low values",1.02
same,normalized growth,"locus YJR043C, strain POL32, hits give low values",0.983
same,normalized growth,"locus YJR075W, strain HOC1, hits give low values",1.02
same,normalized growth,"locus YKL009W, strain mrt4, hits give low values",1
same,normalized growth,"locus YKL068W, hits give low values",1.01
same,normalized growth,"locus YKL085W, strain MDH1 (second series), hits give low values",0.996
same,normalized growth,"locus YKL085W, strain MDH1, hits give low values",0.996
same,normalized growth,"locus YKL190W, strain CNB1, hits give low values",1
same,normalized growth,"locus YKR001C, strain vps1, hits give low values",1.03
same,normalized growth,"locus YLR039C, strain RIC1, hits give low values",1
same,normalized growth,"locus YLR058C, strain SHM2, hits give low values",1
same,normalized growth,"locus YLR102C, strain apc9, hits give low values",1.01
same,normalized growth,"locus YLR262C, strain YPT6, hits give low values",0.97
same,normalized growth,"locus YLR268W, strain sec22, hits give low values",1.02
same,normalized growth,"locus YLR342W, strain FKS1 (second series), hits give low values",0.998
same,normalized growth,"locus YLR371W, strain rom2, hits give low values",1.02
same,normalized growth,"locus YLR418C, strain cdc73, hits give low values",1.05
same,normalized growth,"locus YML016C, strain PPZ1, hits give low values",0.999
same,normalized growth,"locus YML032C, strain rad52, hits give low values",1.02
same,normalized growth,"locus YML124C, strain tub3, hits give low values",1.01
same,normalized growth,"locus YMR078C, strain ctf18, hits give low values",1.01
same,normalized growth,"locus YMR223W, strain ubp8, hits give low values",1.02
same,normalized growth,"locus YMR307W, strain GAS1, hits give low values",0.998
same,normalized growth,"locus YNL067W, strain RPL9B, hits give low values",1.02
same,normalized growth,"locus YNL128W, strain TEP1, hits give low values",1
same,normalized growth,"locus YNL233W, strain BNI4, hits give low values",1.05
same,normalized growth,"locus YNL250W, strain rad50, hits give low values",1.01
same,normalized growth,"locus YNL271C, strain bni1, hits give low values",1.02
same,normalized growth,"locus YNL298W, strain CLA4, hits give low values",1.01
same,normalized growth,"locus YNL307C, strain MCK1, hits give low values",1.01
same,normalized growth,"locus YNR052C, strain pop2, hits give low values",1.03
same,normalized growth,"locus YOL006C, strain TOP1, hits give low values",0.976
same,normalized growth,"locus YOL012C, strain htz1",1.07
same,normalized growth,"locus YOL147C, strain pex11, hits give low values",1.01
same,normalized growth,[3],1
same,normalized growth,"locus YOR069W, strain VPS5, hits give low values",1
same,normalized growth,"locus YOR136W, strain idh2, hits give low values",1.01
same,normalized growth,"locus YOR144C, strain elg1, hits give low values",1.01
same,normalized growth,"locus YOR184W, strain ser1, hits give low values",1
same,normalized growth,"locus YOR316C, strain cot1, hits give low values",1.01
same,normalized growth,"locus YPR119W, strain clb2, hits give low values",1.02
same,normalized growth,"locus YPR141C, strain kar3, hits give low values",1.02
same,normalized growth,"locus YPR163C, strain tif3, hits give low values",1.01
same,normalized growth,"locus YPR167C, strain met16, hits give low values",1.02
same,normalized growth,"strain wtn01, hits give low values",0.994
